PubChem BioAssay (NCI)
Compounds without any hit were thinned out: in the full panel of roughly 83,000, 20% have a hit.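 Cell lines were cultured in 96-well plates, exposed to a single compound concentration, and assessed for percent growth 48 hours later.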 A number with no mark means an inactive call. Active and inactive are the calls of the source. How the source made its calls: active means growth percent below 10; inactive means the rest.

What was measured:
Test in all cases: NCI-60 one-dose screen, 48 h (100 = growth as untreated, 0 = no growth, -100 = all killed)
Conditions in all cases: 10 µM unless noted
[1] = test system: BT-549 breast
[2] = test system: MDA-MB-435 melanoma
[3] = test system: SW-620 colon
[4] = test system: MCF7 breast
[5] = test system: HCT-116 colon
[6] = test system: KM12 colon
[7] = test system: HCC-2998 colon

Row | Compound | growth [1] | growth [2] | growth [3] | growth [4] | growth [5] | growth [6] | growth [7]
1 | CCOc1ccc2nc(NC(=O)c3ccc(C(F)(F)F)cc3)sc2c1 | 98.5% | 96.6% | 103% | 98.6% | 102% | 103% | –
2 | COc1cccc(N2CCN(c3ncnc4c3[nH]c3ccc(F)cc34)C[C@@H]2C)c1 | -97% (active) | -75.4% (active) | -3.32% (active) | 0.969% (active) | -35.9% (active) | -71% (active) | 16.7%
3 | Oc1c(Cl)cc(Cl)c2ccc(CN3CCCCC3)nc12 | 89.1% | 42.1% | 30.4% | 28.9% | 21.3% | 30.7% | –
4 | Fc1ccc(-c2cc3nc(C(Cl)Cl)nc(-c4ccccc4)n3n2)cc1 | 46.5% | 6.42% (active) | -50.2% (active) | 8.55% (active) | -54.7% (active) | -37.7% (active) | –
5 | COC(=O)c1ccc(NC(=S)N2CCc3ccc([N+](=O)[O-])cc3C2)cc1O | 101% | 111% | 110% | 92.7% | 117% | 103% | –
6 | COc1ccc(C(=O)/C=C/c2ccc(Oc3nc(NCCO)nc(N4CCOCC4)n3)c(OC)c2)cc1 | 90.9% | 44.5% | 0.395% (active) | 12.7% | 10.6% | 28.9% | –
7 | COc1ccc(NC2=C(Cl)C(=O)C(C)=C(C)C2=O)cc1OC | 108% | 103% | 101% | 77.8% | 96.4% | 55.2% | –
8 | Cc1cc2nc3c4cc(Cl)ccc4n(CC(=S)NCCN(C)C)c3nc2cc1C | 75% | -92.4% (active) | -91.4% (active) | -81.5% (active) | -94.2% (active) | -60.2% (active) | –
9 | Clc1ccc2c(OCCCN3CCOCC3)c3oc4ccccc4c3nc2c1 | 80.1% | 33.2% | 19.2% | 10.4% | 17.7% | 33.1% | –
10 | COc1cc2nc(-c3ccc(Cl)cc3)cc(OCCCNCC3CCCO3)c2cc1OC (stereo not drawn) | 87.7% | 12.4% | 54.3% | 36% | 25.1% | 39.8% | –
11 | C#C[C@]1(O)CC[C@H]2[C@@H]3CC=C4c5sc(Nc6ccc(Cl)cn6)nc5CC[C@]4(C)[C@H]3CC[C@@]21C | 32.9% | 41.4% | 29.5% | 17.6% | 34.5% | 38.9% | –
12 | CN(C)CCCOc1c2ccccc2nc2c1oc1ccc(Cl)cc12 | 19.2% | -19.8% (active) | -3.7% (active) | -16.6% (active) | 10.9% | 1.62% (active) | –
13 | Cc1ccc2c(n1)C(=O)C(Cl)=C(Nc1cccc(C(C)C)c1)C2=O | 58.7% | -70.6% (active) | 28.3% | -56.7% (active) | 13.1% | 80% | –
14 | Nc1cc(-c2c[nH]c3ccc(Cl)cc23)nc2cc(-c3c[nH]c4ccc(Cl)cc34)nn12 | 87.5% | 57.7% | 15.7% | 14.4% | 27.7% | 12.7% | –
15 | N#Cc1c(-c2ccc(Cl)cc2)nc(SCc2ccc(F)cc2)nc1N1CCNCC1 | 101% | 69.3% | -80.2% (active) | -19.3% (active) | -93.8% (active) | 33.6% | –
16 | N#Cc1c(-c2ccc(Cl)cc2)nc(SCc2ccccc2)nc1N1CCNCC1 | 90.5% | 71.4% | -50.2% (active) | 8.71% (active) | -74.3% (active) | 39.6% | –
17 | CN1CCN(Cc2ccc(NC(=O)c3cncc(C#Cc4cnc5[nH]ncc5c4)c3)cc2C(F)(F)F)CC1 | 73.3% | 8.99% (active) | 11.5% | 52.6% | 12.4% | 6.81% (active) | –
18 | COc1ccc(CNS(=O)(=O)/N=C2\NC(=O)NC2=C(Cl)Cl)cc1 | -8.05% (active) | -3.14% (active) | 27.2% | 18.2% | 6.95% (active) | 17.1% | –
19 | O=C(Nc1nc2ccc(O)cc2s1)c1cccc(C(F)(F)F)c1 | 84.4% | 44.7% | 52.1% | 73.7% | 57.6% | 42.7% | –
20 | Clc1ccc(Cc2nnc3sc(-c4cccnc4)nn23)cc1 | 95.5% | 101% | 99.1% | 88.7% | 101% | 99.7% | –

Row | Compound | growth [1] | growth [2] | growth [3] | growth [4] | growth [5] | growth [6] | growth [7]
21 | CC1=C(C)C(=O)C(Nc2ccccc2)=C(Cl)C1=O | 114% | 102% | 96.5% | 90.7% | 79.1% | 78.3% | –
22 | [Cl][Ru].c1ccc(-c2cccc(-c3ccccn3)n2)nc1.c1ccc(-c2ccnc3c2ccc2c(-c4ccccc4)ccnc23)cc1 | 7.88% (active) | 10.5% | 40.2% | 9.54% (active) | 36.9% | 8.28% (active) | –
23 | CCN1C(=S)N(c2ccccc2)C2NC(=O)N(/N=C/C=C/c3ccccc3OC)C21 (stereo not drawn) | 94.5% | 52.6% | 90.4% | 62.9% | 88% | 88.3% | –
24 | CCOC(=O)c1c(Nc2ccccc2)nn2c(N)c(C#N)c(-c3ccccc3)nc12 | 95% | 75.3% | 81.6% | 60.1% | 78.3% | 77.7% | –
25 | COc1ccc(-c2nc3ccc(-c4nnc(SCC(=O)Nc5ccc(C(=O)/C=C/c6ccccc6)cc5)o4)cc3[nH]2)cc1OC | 94.1% | 106% | 104% | 78.3% | 89.7% | 99% | –
26 | CSc1ccc2c(c1)N(C(=O)/C(C#N)=C/c1c[nH]c3ccccc13)c1ccccc1S2 | 55.8% | 11.7% | 34.5% | 23.1% | 24.3% | 24.5% | –
27 | CN1CCN(Cc2ccc(NC(=O)c3cncc(C#Cc4cnc5ccc(N6CCSCC6)nn45)c3)cc2C(F)(F)F)CC1 | 40.5% | -73.4% (active) | -3.56% (active) | -59.7% (active) | -51.8% (active) | -22.5% (active) | –
28 | CC(C)NC(=O)c1cc(-c2ccc(NC(=O)Nc3ccc(N4CCOCC4)c(C(F)(F)F)c3)cc2)nc2cccnc12 | 66.7% | 67.9% | 79.7% | – | 63.9% | – | –
29 | COc1ccc(/C=N/Nc2ccnc3cc(Cl)ccc23)cc1Cl | -79.8% (active) | -84.1% (active) | -89% (active) | -12.2% (active) | -89.4% (active) | -88.6% (active) | –
30 | COc1cc(-c2nc3ccc(-c4nnc(SCC(=O)Nc5ccc(C(C)=O)cc5)o4)cc3[nH]2)cc(OC)c1OC | 108% | 108% | 101% | 92.6% | 106% | 101% | –
31 | CCOC(=O)c1sc(N)c(C(=O)OCC)c1C | 59.9% | 81.2% | 71.6% | 57.9% | 52.8% | 69.1% | –
32 | Cn1c(SCC(=O)c2cccs2)nc2ccccc2c1=O | 108% | 103% | 99.7% | 62.4% | 93.9% | 99.1% | –
33 | CC(C)(C)Nc1nc2c(OCCc3ccccc3)cccn2c1-c1ccc(O)cc1 | 85.4% | 72.5% | 69% | 45.4% | 38.2% | 38.2% | –
34 | O=C(N/N=C/c1cccs1)c1[nH]c2ccc(Br)cc2c1-c1ccccc1 | -14.2% (active) | -26.1% (active) | 22.8% | 8.78% (active) | -33.7% (active) | 6.37% (active) | –
35 | COc1cc(-c2ccc3ncnc(NC(C)c4ccccc4)c3c2)cnc1OC (stereo not drawn) | 32.6% | 69.6% | 69.2% | 23.7% | 76.8% | 75.3% | –
36 | NC(=O)c1c(NC(=O)c2ccc(C3CCCCC3)cc2)sc2c1CCC(=O)C2 | -2.9% (active) | 11.9% | 10.4% | 10.9% | 7.94% (active) | 15.8% | –
37 | O=C(NNc1nc2cc(F)ccc2n2c(CN3CC4(COC4)C3)ccc12)c1cnccn1 | 36.4% | 35.2% | 27.1% | 13.6% | 22% | 23% | –
38 | COc1ccc(C(=O)c2cc(C(=O)/C=C/c3c(Cl)cccc3Cl)c3cc(C)ccn23)cc1 | 119% | 99.6% | 95.5% | 98% | 99.8% | 100% | –
39 | CO/N=C1\CCc2c(sc(NC(=O)c3cccc(C(F)(F)F)c3)c2C(N)=O)C1 | 49.4% | 49.1% | 43.4% | 45.9% | 5% (active) | 56% | –
